Paper PMC5540273 (PLoS ONE, 2017)

Legend:
Conditions in all cases: concentration: 1 μM, replicates: in singlicate; n = 1
MTOR = system: MTOR
MUSK = system: MUSK
MYLK2 = system: MYLK2
MYLK4 = system: MYLK4
MYLK = system: MYLK
MYO3A = system: MYO3A
MYO3B = system: MYO3B
NDR1 = system: T1, NDR1
T1 construct: gene STK38

NDR2 = system: NDR2
NEK10 = system: NEK10
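Note: KINOMEscan kinase panel screen.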

SMILES	%Inh (MTOR) [%]	%Inh (MUSK) [%]	%Inh (MYLK2) [%]	%Inh (MYLK4) [%]	%Inh (MYLK) [%]	%Inh (MYO3A) [%]	%Inh (MYO3B) [%]	%Inh (NDR1) [%]	%Inh (NDR2) [%]	%Inh (NEK10) [%]
c1ccc(-c2cnc3nccnn23)cc1 [AH20685]	2	2	0	0	0	0	0	0	0	0
CC(=O)N1CCN(c2ccc(Nc3nccc(-c4sc(C(C)C)nc4-c4cccc(NS(=O)(=O)c5cccc(Cl)c5)c4)n3)cn2)CC1 [GSK1660437]	3	14	0	0	7	12	49	14	0	0
Cc1ccc(C(=O)N2CC[C@@H](O)C2)cc1-n1c(C)cc(OCc2ccc(F)cc2F)c(Br)c1=O	45	9	0	0	0	0	0	26	0	0
Cn1cc(-c2ccc3c(c2)CCN3C(=O)Cc2cccc(Cl)c2)c2c(N)ncnc21 [GSK2606590]	0	29	71	0	8	43	21	0	0	18
O=C(Nc1n[nH]c2nc(-c3ccc(O)cc3)ccc12)C1CC1 [SB-710363]	0	0	79	31	35	62	9	0	4	0
COc1cc(Nc2nccc(N3CCC(NC(=O)Nc4cccc(C(C)=O)c4)C3)n2)cc(OC)c1OC (stereo not shown) [GSK1379753]	0	18	7	1	17	6	0	8	0	20
CN(c1ccc(NC(=O)Nc2cc(C(F)(F)F)ccc2F)cc1)c1ccnc(Nc2ccc(S(N)(=O)=O)cc2)n1 [GW809893]	0	95.3	65	16	0	50	37	27	11	0
O=C(NC1CCN(c2ccnc(Nc3ccc(F)cc3)n2)C1)c1cc2ccccc2s1 (stereo not shown) [GSK1379716]	25	21	4	5	36	36	0	8	0	19
Nc1ncc(-c2cccnc2)c2scc(-c3ccc4c(c3)CCN4C(=O)Cc3ccccc3)c12 [GSK683281]	0	39	32	11	33	17	6	29	0	14
Oc1cc(Nc2ccnc3cc(I)ccc23)ccc1F [GW552771]	11	5	0	1	17	0	0	0	0	9
